# Screens (PubChem)
# Beta cell apopt = beta cell apoptosis inhibition; actives 0.8% (n = 300,000); protection from apoptosis, % (no concentration beside the values); INS-1E cytokine-induced death, ATP luminescence, 48 h; percent of positive-control rescue, neutral wells zero;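 active = Every replicate reaches about 75%, or at least half do and their mean reaches it too, limit read from the data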;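 note: 0% = cytokine-treated negative control wells and 100% = positive control rescue; higher means more ATP so stronger rescue from cytokine killing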
# Mdm2-MdmX inh = disrupts the human Mdm2-MdmX interaction; SaOS-2 split-luciferase Mdm2/MdmX complementation, luminescence; O15151+Q00987; inhibition, % at 8 µM; actives 3% (n = 330,000);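 active = inhibition of at least 50% at 8 µM in the primary screen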
# Target sequence (O15151 whole entry, looked up): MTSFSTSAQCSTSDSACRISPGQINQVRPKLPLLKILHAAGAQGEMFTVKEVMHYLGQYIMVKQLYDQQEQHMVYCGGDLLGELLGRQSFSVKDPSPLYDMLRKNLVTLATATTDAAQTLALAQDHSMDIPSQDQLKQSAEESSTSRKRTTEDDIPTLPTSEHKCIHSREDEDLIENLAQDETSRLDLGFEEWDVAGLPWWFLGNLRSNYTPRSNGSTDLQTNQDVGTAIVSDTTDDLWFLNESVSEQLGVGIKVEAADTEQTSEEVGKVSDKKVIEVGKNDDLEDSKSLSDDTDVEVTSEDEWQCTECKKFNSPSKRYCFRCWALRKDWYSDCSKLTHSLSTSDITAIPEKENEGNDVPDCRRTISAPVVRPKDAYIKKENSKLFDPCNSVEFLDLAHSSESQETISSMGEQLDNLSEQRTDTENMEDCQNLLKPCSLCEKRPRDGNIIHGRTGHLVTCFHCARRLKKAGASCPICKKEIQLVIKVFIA
# Target sequence (Q00987 whole entry, looked up): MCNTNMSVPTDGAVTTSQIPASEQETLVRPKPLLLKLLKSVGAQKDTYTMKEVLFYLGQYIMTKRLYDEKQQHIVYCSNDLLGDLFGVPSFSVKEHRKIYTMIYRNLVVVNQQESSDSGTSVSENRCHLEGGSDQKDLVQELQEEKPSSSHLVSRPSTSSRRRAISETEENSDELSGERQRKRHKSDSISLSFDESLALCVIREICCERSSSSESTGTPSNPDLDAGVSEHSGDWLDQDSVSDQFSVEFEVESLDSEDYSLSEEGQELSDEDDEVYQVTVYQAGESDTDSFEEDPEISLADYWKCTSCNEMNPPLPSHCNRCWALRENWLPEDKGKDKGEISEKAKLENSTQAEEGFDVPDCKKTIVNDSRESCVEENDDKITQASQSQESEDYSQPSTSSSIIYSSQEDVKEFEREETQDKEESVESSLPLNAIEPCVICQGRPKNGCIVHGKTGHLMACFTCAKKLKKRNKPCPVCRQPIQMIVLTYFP
# Shn3 inh set2 = Schnurri-3 reporter inhibition in Clone20 osteoblasts | Clone20 osteoblast Shn3 3'UTR firefly luciferase, 24 h | inhibition, % at 12.5 µM | actives 0.52% (n = 360,000) | AID 588674;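 active = mean inhibition of at least 75% with every replicate also reaching 75%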;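 note: 0% = median of neutral control wells and 100% = pilot-screen positive control compound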
# Gli-Sufu antag = blocks Gli-Sufu signaling in a luciferase reporter | Sufu-KO-LIGHT fibroblasts, Gli luciferase reporter luminescence | inhibition, % at 5 µM | actives 0.74% (n = 340,000);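 active = inhibition above about 55%, limit read from the data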;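 note: 0% = DMSO-treated cells and 100% = wells with medium but no cells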
# PAX8 inh HTS = lowers PAX8-driven luciferase in RMG-I cells; RMG-I TPO-luciferase reporter, SteadyGlo, 24 h; inhibition, % at 12.6 µM; actives 1.2% (n = 360,000);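 active = mean replicate inhibition at least 60% with every replicate also reaching 60%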;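 note: luciferase light reporting Pax8 driven TPO promoter activity; plate controls were median of neutral control wells for no effect and mitoxantrone controls for full effect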
# CSC inhib = cancer stem cell inhibition | AID 2717 | cancer stem cell-like cells viability, luminescence | inhibition, % at 7.5 µM | actives 1.1% (n = 300,000); in the data active = inhibition above about 75%; tested in HMLE shEcad cells
# * hit, by the source's call; . = not tested or not shown; ! = not active in a repeat. A selection: hits, their analogues and other compounds. The true share with any hit is near 4%.
SMILES,Beta cell apopt,Mdm2-MdmX inh,Shn3 inh set2,Gli-Sufu antag,PAX8 inh HTS,CSC inhib
C[C@H]1CCCCO[C@H](CN(C)C(=O)Nc2cccc3ccccc23)[C@@H](C)CN([C@@H](C)CO)C(=O)c2cc(NS(=O)(=O)c3ccccc3)ccc2O1,.,.,.,.,72*,.
CCC(=O)Nc1ccc2c(c1)OC[C@@H](C)N(Cc1ccncc1)C[C@@H](C)[C@H](OC)CN(C)C2=O,.,.,.,.,-16,.
CCCC#Cc1ccc([C@H]2[C@H]3CN(S(=O)(=O)Cc4ccccc4)CCCCN3[C@H]2CO)cc1,.,.,.,.,106*,.
C=CCn1c(SCN2C(=O)c3ccccc3C2=O)nc2ccc(Cl)cc2c1=O,98*,23,75,.,37,3
COCCN(C(=O)COC(=O)/C=C/c1cccc(OC)c1)c1c(N)n(CC(C)C)c(=O)[nH]c1=O,.,-8,-10,-7,67*,.
COc1ccc(/C=C/c2ccncc2)c2ccccc12,-5,42,6,2,.,66
CCN(CC)CCOc1ncnc2c1oc1ccccc12,-2,-21,-7,4,.,-10
COc1ccc(S(=O)(=O)N[C@H]2CC[C@H](CC(=O)NCCc3ccccc3)O[C@H]2CO)cc1,.,.,.,.,3,.
O=C(Nc1ccccc1)N1CCCCN2[C@H](C1)[C@@H](c1ccc(C#Cc3ccccc3)cc1)[C@@H]2CO,.,.,.,.,99*,.
C[C@@H]1CCCCO[C@H](CN(C)S(C)(=O)=O)[C@@H](C)CN([C@@H](C)CO)C(=O)c2cc(NS(=O)(=O)c3ccc(F)cc3)ccc2O1,.,.,.,.,12,.
CO[C@H]1CN(C)C(=O)c2cc(NC(=O)C3CC3)ccc2OC[C@H](C)N(CC2CCOCC2)C[C@H]1C,.,.,.,.,-5,.
COc1ccc(C2NCCc3c2[nH]c2ccccc32)cc1CSc1nc2ccccc2s1 (stereo not drawn),-3,.,6,10,12,116*
CC(C)C[C@H](NC(=O)OC(C)(C)C)c1nnc(SCc2ccccc2)o1,-1,0,4,4,6,-1
COc1ccc(-c2cc(C(F)(F)F)nc(S(=O)(=O)CCCC(=O)Nc3cccnc3Cl)n2)cc1OC,.,.,96*,-4,72*,.
CCc1c(C)nc2cc(-c3cc(OC)cc(OC)c3)nn2c1N1CCCC1,10,29,19,13,.,83*
O=C(CCN1CCN(C(c2ccccc2)c2ccccc2)CC1)N/N=C/c1ccc(O)cc1,-1,3,-5,5,-13,.
Cn1nc(-c2ccc(Cl)cc2)c2cc(C(=O)NCCCN3CCOCC3)sc21,12,17,-7,10,.,79*
O=C(NCC1COc2ccccc2O1)c1cccc(S(=O)(=O)NCc2ccccc2)c1 (stereo not drawn),105*,19,11,1,11,19
Cc1nc2ccccc2c2oc(C(=O)Nc3ccc4c(c3)OCCO4)cc12,25,17,-22,-8,-15,-5
C[C@@H]1CCCCO[C@@H](CN(C)Cc2ccc(C(F)(F)F)cc2)[C@H](C)CN([C@H](C)CO)C(=O)c2cc(NS(=O)(=O)c3ccccc3)ccc2O1,.,.,.,.,92*,.
CCCNC(=O)Nc1ccc2c(c1)C(=O)N(C)C[C@@H](OC)[C@@H](C)CN[C@@H](C)CO2,.,.,.,.,-6,.
COc1ccc(-c2ccc3n(c2=O)C[C@@H]2[C@@H](CO)[C@H](C(=O)N(C)C)[C@H]3N2C(=O)c2cnccn2)cc1,.,.,.,.,-2,.
O=C1CC(=O)N(CCNc2ncc(C(F)(F)F)cc2Cl)C(=O)N1,.,23,0,-4,.,-24
O=C(Cc1ccccn1)NCC[C@@H]1CC[C@H](NC(=O)Nc2ccc(C(F)(F)F)cc2)[C@@H](CO)O1,.,.,.,.,85*,.
COc1cc2c(c(OC)c1OC)CC(=O)N(C)CC2,-6,15,-6,3,.,-10
SMILES,Beta cell apopt,Mdm2-MdmX inh,Shn3 inh set2,Gli-Sufu antag,PAX8 inh HTS,CSC inhib
Cc1ccc(NC(=O)CSc2nc(-c3ccco3)cc(C(F)(F)F)n2)cc1C,4,44,-48,7,.,.
CCCC#Cc1ccc2c(c1)O[C@H](CN(C)Cc1cccnc1)[C@H](C)CN([C@@H](C)CO)S2(=O)=O,.,.,.,.,6,.
Cc1nnc(NC(=O)c2ccc(S(=O)(=O)N3CCOCC3)cc2)s1,-5,-19,6,48,-7,6
C[C@H](CO)N1C[C@H](C)[C@@H](CN(C)Cc2ccc(-c3ccccc3)cc2)Oc2ccc(NS(=O)(=O)c3ccc(F)cc3)cc2CC1=O,.,.,.,.,76*,.
C[C@H]1CCCCO[C@@H](CN(C)Cc2ccccc2)[C@@H](C)CN([C@@H](C)CO)C(=O)c2cc(NS(=O)(=O)c3ccc(Cl)cc3)ccc2O1,.,.,.,.,75*,.
C[C@@H]1CN([C@@H](C)CO)C(=O)Cc2cc(NC(=O)Nc3ccc(C(F)(F)F)cc3)ccc2O[C@H]1CN(C)C(=O)NC1CCCCC1,.,.,.,.,80*,.
CCOC(=O)C1=C(C)Nc2ccccc2N=C1N,-3,-17,3,-2,-7,-8
O=C(CSc1nc2ccccc2s1)NCCOc1ccccc1,-7,-8,-7,4,93*,-2
O=C(Nc1ccccc1)N1CCc2scc[n+]2-c2ccccc21,-7,-11,9,8,112*,11
CC(C)c1ccc(NC(=O)Nc2nc(C(N)c3ccccc3)cs2)cc1 (stereo not drawn),.,.,93*,.,-8,.
COc1ccc(NC(=O)N(C)C[C@@H]2Oc3ccc(NS(=O)(=O)c4ccc(OC)cc4)cc3CC(=O)N([C@H](C)CO)C[C@@H]2C)cc1,.,.,.,.,-1,.
c1ccc(-c2onc(-c3ccco3)c2-c2ccc3[nH]ccc3c2)cc1,-2,16,-14,9,-9,120*
COc1ccc2c3c(n(C)c2c1)[C@@H](CO)N(Cc1ccncc1)CC31CCN(C(=O)C2CCC2)CC1,.,.,.,.,-3,.
C[C@H]1CN([C@@H](C)CO)C(=O)Cc2cc(NC(=O)Nc3ccc4c(c3)OCO4)ccc2O[C@@H]1CN(C)Cc1ccc(-c2ccccc2)cc1,.,.,.,.,78*,.
N#C[C@@H]1[C@@H](c2ccc(C#CC3CC3)cc2)[C@H](CO)N1S(=O)(=O)c1ccccc1,.,.,.,.,4,.
Cc1noc(C)c1S(=O)(=O)Nc1ccc2c(c1)C(=O)N([C@H](C)CO)C[C@@H](C)[C@H](CN(C)C(=O)Nc1ccc(C(F)(F)F)cc1)OCCCC[C@@H](C)O2,.,.,.,.,87*,.
CCOC(=O)c1sc(/N=C/N(C)C)nc1C,-6,19,0,-1,117*,-8
CCCCc1ccc(S(=O)(=O)NCCc2ccncc2)cc1,18,13,42,15,.,24
Cc1cccc(/C=N\NC(=O)c2ccc(Cl)cc2)c1O,96*,30,27,36,-77,-13
